Assay results from PubChem BioAssay AID1159580 (chemical genetic matrix, 2015).
The whole screen tested about 5,500 compounds, of which about 2,000 (36%) were called active. Another 18% or so got no clear call; they are omitted. Some of the results follow. A number with no mark means an inactive call. No stated cut-off is given here; in the data, active means normalized growth mostly below about 0.91 (no sharp cut-off); inconclusive means no clear call, values can overlap the other calls; inactive means mostly above about 0.92.

Experiment: chemical genetic growth profiling, strain panel (AID 1159580);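 further: tested at 20 µM; growth read once vehicle control cultures reached saturation at 30 °C; 1 = growth at the plate median or of vehicle wells; lower values mean less growth of the strain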
Settings: growth OD
[1] = S. cerevisiae deletion strains, locus YMR263W, strain SAP30, hits give low values
[2] = S. cerevisiae deletion strains, locus YNL153C, strain GIM3, hits give low values
[3] = S. cerevisiae deletion strains, locus YNL322C, strain KRE1, hits give low values
[4] = S. cerevisiae deletion strains, locus YPL241C, strain CIN2, hits give low values

[N-]=[N+]=Nc1ccc(C(=O)CSC[C@H](NC(=O)CC[C@H](N)C(=O)O)C(=O)NCC(=O)O)cc1
normalized growth (S. cerevisiae deletion strains, locus YAL040C, strain CLN3, hits give low values): 1.02 | normalized growth (S. cerevisiae deletion strains, locus YDR363W, strain ESC2, hits give low values): 0.999 | normalized growth (S. cerevisiae deletion strains, locus YER002W, strain NOP16, hits give low values): 0.989 | normalized growth (S. cerevisiae deletion strains, locus YGR229C, strain SMI1, hits give low values): 1 | normalized growth [1]: 0.997 | normalized growth [2]: 0.99 | normalized growth (S. cerevisiae deletion strains, locus YNL175C, strain NOP13, hits give low values): 1.01 | normalized growth (S. cerevisiae deletion strains, locus YNL197C, strain WHI3, hits give low values): 1.01 | normalized growth (S. cerevisiae deletion strains, locus YNL224C, strain SQS1, hits give low values): 1.01 | normalized growth [3]: 1.01 | normalized growth (S. cerevisiae deletion strains, locus YOR083W, strain WHI5 (second series), hits give low values): 1.01 | normalized growth [4]: 0.996

CSc1ccc(C(=O)O)s1
normalized growth (S. cerevisiae deletion strains, locus YAL013W, strain DEP1, hits give low values): 0.969 | normalized growth (S. cerevisiae deletion strains, locus YBR229C, strain ROT2, hits give low values): 0.931 | normalized growth (S. cerevisiae deletion strains, locus YCL061C, strain MRC1, hits give low values): 0.938 | normalized growth (S. cerevisiae deletion strains, locus YDL101C, strain DUN1, hits give low values): 0.939 | normalized growth (S. cerevisiae deletion strains, locus YDR150W, strain NUM1, hits give low values): 0.945 | normalized growth (S. cerevisiae deletion strains, locus YEL061C, strain CIN8, hits give low values): 1.03 | normalized growth (S. cerevisiae deletion strains, locus YGR078C, strain PAC10, hits give low values): 0.926 (active) | normalized growth (S. cerevisiae deletion strains, locus YHR030C, strain SLT2, hits give low values): 1.16 | normalized growth (S. cerevisiae deletion strains, locus YHR087W, strain rtc3, hits give low values): 0.862 (active) | normalized growth (S. cerevisiae deletion strains, locus YJR043C, strain POL32, hits give low values): 0.961 | normalized growth (S. cerevisiae deletion strains, locus YJR075W, strain HOC1, hits give low values): 0.874 (active) | normalized growth (S. cerevisiae deletion strains, locus YKL190W, strain CNB1, hits give low values): 1.01 | normalized growth (S. cerevisiae deletion strains, locus YLR039C, strain RIC1, hits give low values): 1.04 | normalized growth (S. cerevisiae deletion strains, locus YLR058C, strain SHM2 (second series), hits give low values): 0.945 | normalized growth (S. cerevisiae deletion strains, locus YLR085C, strain ARP6, hits give low values): 1.1 | normalized growth (S. cerevisiae deletion strains, locus YLR262C, strain YPT6, hits give low values): 1.01 | normalized growth (S. cerevisiae deletion strains, locus YML094W, strain GIM5, hits give low values): 1.04 | normalized growth (S. cerevisiae deletion strains, locus YMR219W, strain ESC1, hits give low values): 0.957 | normalized growth [1]: 0.955 | normalized growth (S. cerevisiae deletion strains, locus YMR307W, strain GAS1, hits give low values): 1.05 | normalized growth (S. cerevisiae deletion strains, locus YNL128W, strain TEP1, hits give low values): 1.01 | normalized growth [2]: 0.932 | normalized growth (S. cerevisiae deletion strains, locus YNL298W, strain CLA4 (second series), hits give low values): 1.07 | normalized growth [3]: 0.944 | normalized growth (S. cerevisiae deletion strains, locus YNR030W, strain Alg12, hits give low values): 1.03 | normalized growth (S. cerevisiae deletion strains, locus YPL055C, strain LGE1, hits give low values): 0.883 | normalized growth [4]: 0.906 | normalized growth (S. cerevisiae deletion strains, locus YPR135W, strain CTF4, hits give low values): 1.11 | normalized growth (S. cerevisiae strains, strain wild type, hits give low values): 1.01
